Each structure is given as a SMILES string. Compounds without any hit were thinned out: in the full panel of roughly 83,000, 20% have a hit.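 Growth was measured after 48 h exposure to one concentration of compound in 96-well plates. Values under 10 count as active.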 A number with no mark means an inactive call. The source made the active and inactive calls.

This test deals with SK-MEL-28 melanoma. In words: NCI-60 one-dose screen, 48 h (100 = growth as untreated, 0 = no growth, -100 = all killed). As to conditions: 10 µM unless noted. Here is the method:
Growth inhibition of the SK-MEL-28 human tumor cell line is measured as a screen for anti-cancer activity. Cells are grown in 96 well plates and exposed to the test compound for 48 hours. Compounds are tested at a single concentration, which is 10^-5 M for most compounds. The reported endpoint is percent growth (GI% or GIPRCNT), where numbers from 0 - 100% represent growth inhibition, and numbers from -100% - 0 represent cell death. For example, a value of 40 represents 60% growth inhibition. A value of 0 means no net growth occurred over the course of the experiment. A value of -40 indicates 40% of cells at the beginning of the experiment died by the end of the experiment. A value of -100 means all cells are dead at the end of the experiment.
NCI-60 Human Tumor Cell Lines Screen was performed using the standard one-dose NCI protocol, which is described in more detail at https://dtp.cancer.gov/discovery_development/nci-60/default.htm.
Compounds with GIPRCNT values below 10 were considered active. Activity score was based on GIPRCNT using the following formula: […]
Score is 0 for GIPRCNT values of 100 or above, 50 for GIPRCNT values of 0, and 100 for GIPRCNT values of -100.
For `O=C(COc1ccc(Cl)cc1)N1CCN(Cc2ccc3c(c2)OCO3)CC1`, the growth was 116%.
In the case of `O=C(NCCNc1nccc(-c2c(-c3cccc(O)c3)nc3sccn23)n1)c1ccccc1`, the growth is 37.8%.
For the compound `CC1(C)CC(=O)C2=C(C1)OC1=C(C(=O)CC(C)(C)C1)C2c1ccc(OCc2cn(-c3ccc(F)cc3F)nn2)cc1`, the growth is 103%.
To `O=C(Nc1ccc(-n2cc(-c3ccncc3)c(-c3ccc(O)c(Cl)c3)n2)cc1)c1ccc(Cl)c(C(F)(F)F)c1` belongs 44.3%.
To `COc1ccc(Cl)cc1NC(=O)c1cc2c(n1C)-c1nc(NC(=O)C(C)C)sc1CC2` belongs 95.1%; to `O=C1OC(c2ccc(-c3ccccc3)cc2)=C/C1=C/C=C/c1ccccc1`, 103%.
With `Nc1nc(-c2cc3c(cc2Cl)NC(=O)/C3=C/c2ccc(Cl)cc2)cs1`, the growth was 45.4%.
In the case of `Nc1nccc2c1ccn2-c1ccc(NC(=O)c2ccc(N3CCOCC3)c(C(F)(F)F)c2)cc1`, the growth was 48.9%.
For the compound `CCCCOc1c(N)cccc1C(=O)OCCN(CC)CC`, the growth is 112%.
On to `CCCCCCCC(=O)SCC/C=C/[C@@H]1CC(=O)NCc2nc(cs2)C2=N[C@@](C)(CS2)C(=O)N[C@@H](C(C)C)C(=O)N1`, for which the growth is 25.3%.
To `CCOc1ccc(-n2c(-c3cc(OC)c(OC)c(OC)c3)nnc2-c2ccc(OC)cc2N)cc1` belongs 80.2%.
On to `COc1cc(NC(C)CCCN2C(=O)c3ccccc3C2=O)c2nc(C)ccc2c1OC` (stereo not given), for which the growth was 97.4%.
In the case of `NS(=O)(=O)c1ccc(CCN2C(=O)/C(=C\c3ccc(Cl)cc3)C=C2c2ccc(Oc3ccccc3)cc2)cc1`, the growth is 79.8%.
Take `O=c1c2ccccc2sc2c(NCCN3CCOCC3)nc3ccccc3c12`: the growth was 69.4%.
Take `N#Cc1c(N)nc(Cl)c(C#N)c1C(=O)c1ccccc1`: the growth is 11.6%.
As to `O=C(CSc1nnc(-c2ccccc2)o1)Nc1ccc(C(=O)/C=C/c2ccccc2)cc1`, the growth is 97%.
For `S=c1ssnc1-c1ccccn1`, the growth was 52.2%.
Take `Cc1cccc[n+]1CCC[n+]1ccccc1C`: the growth is 103%.
`C#C[C@@]1(O)[C@@H](CO)O[C@@H](n2cc(C(F)(F)F)c3c(N)ncnc32)[C@@H]1O`: the growth was 28.1%.
As to `COC(=O)Nc1nc2ccc(Sc3ccccc3)cc2[nH]1`, the growth is 48.9%.
Consider `Cc1cccc(Cc2cnc(NC(=O)CCc3ccc(C)o3)s2)c1`, for which the growth was 61%.
To `c1ccc([Se]CCCN2CCN(CCC[Se]c3ccccc3)CC2)cc1` belongs 111%.
Regarding `O=C1CCC(=O)N1C1CCCCC1`, the growth is 108%.
Regarding `COc1cc(C(=O)N2CCN(C(=O)c3cc(OC)c(OCc4ccccc4)cc3N)CC2)c(N)cc1OCc1ccccc1`, the growth is 123%.
Regarding `O=[N+]([O-])c1cccc(C(c2ccccc2)c2ccccc2)c1`, the growth was 107%.
On to `C=CCn1c(SCC(=O)Nc2ccc(/C(C)=N\O)cc2)nnc1-c1cc(-c2ccc(OC)cc2)nc2ccccc12`, for which the growth was 61.7%.
With `COc1cc(/C=C2/Oc3cc4occc4c(OC)c3C2=O)ccc1OCC(=O)Nc1ccncc1`, the growth is 117%.
Take `O=C(Nc1cccc(-n2ccc3c(NC(=O)c4ccccc4)nccc32)c1)c1cc(N2CCOCC2)cc(C(F)(F)F)c1`: the growth was 38%.
For the compound `O=C1C(Cl)=C(Nc2cccc3cc4ccccc4nc23)C(=O)c2ccccc21`, the growth was 102%.
On to `Cn1c2ccccc2c2ssc(=S)c21`, for which the growth was 108%.
Regarding `COc1cc(NC(=O)c2cc(OC)c3ccn(C)c3c2)cc2c1C[C@]1(C)CC[C@@H](O)C(C)(C)[C@H]1O2`, the growth is 36.9%.
For `CCN(CC)CCC(C(=O)O)(c1ccccc1)c1ccccc1`, the growth was 109%.
Regarding `O=C(C[n+]1ccccc1Cl)c1ccc2c(c1)CCCC2`, the growth was 105%.
Regarding `CCCC(C)(C)COC(=O)c1cccc(N)c1`, the growth is 117%.
As for `C=C1C(=O)O[C@H]2[C@H]1CC/C(COC(=O)c1cccc3ccccc13)=C\CC[C@@]1(C)O[C@@H]21`, the figure is -56.7% (active); as for `Nc1nc(-c2cc3c(cc2Cl)NC(=O)/C3=C/c2ccccc2)cs1`, 76.1%; as for `CCc1c2cc(Cl)ccc2n2cc(Cc3ccccc3)[nH]c(=O)c12`, 107%.
`COc1ccc(-c2nnc(SCC(=O)Nc3ccc(C(=O)/C=C/c4ccccc4)cc3)o2)cc1OC`: the growth was 106%.
As to `CN(C)CCNc1nc2ccccc2c2c(=O)c3ccccc3sc12`, the growth was -25.3% (active).
For `CCn1cc(/C=C2\Oc3cc(OCC#N)ccc3C2=O)c2cc(OC)ccc21`, the growth was 70.5%.

Values taken from PubChem BioAssay (NCI).
